Rows were chosen to be rich in hits. Some 7.2% of all compounds tested hit in one or more screens of this group.
SNCA expr inh: SNCA gene expression inhibition; Potency, µM (doses to about 57.2 µM), without a hit: top-dose activity change, negative = inhibition, usual class: inhibitors; AID 1671194; HEK-293 SNCA-luciferase knock-in, luminescence, 24 h; 140,000 tested, 0.17% active;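 also: plate controls were DMSO cells for no effect and cell-free wells for full effect; nearly all actives have a fitted effect of over 45% in size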
FLuc inh-1: Photinus pyralis luciferase inhibition; P08659; purified P. pyralis luciferase, luminescence, biochemical; Potency, µM (highest dose often 115 µM), most hits filed as inhibitors; 76,000 tested, 2.5% active; AID 1347043; also: % is scaled to controls: 0 for no effect and ±100 for the full control effect; nearly all actives have a fitted effect of over 65% in size
Target sequence (P08659 whole entry, looked up): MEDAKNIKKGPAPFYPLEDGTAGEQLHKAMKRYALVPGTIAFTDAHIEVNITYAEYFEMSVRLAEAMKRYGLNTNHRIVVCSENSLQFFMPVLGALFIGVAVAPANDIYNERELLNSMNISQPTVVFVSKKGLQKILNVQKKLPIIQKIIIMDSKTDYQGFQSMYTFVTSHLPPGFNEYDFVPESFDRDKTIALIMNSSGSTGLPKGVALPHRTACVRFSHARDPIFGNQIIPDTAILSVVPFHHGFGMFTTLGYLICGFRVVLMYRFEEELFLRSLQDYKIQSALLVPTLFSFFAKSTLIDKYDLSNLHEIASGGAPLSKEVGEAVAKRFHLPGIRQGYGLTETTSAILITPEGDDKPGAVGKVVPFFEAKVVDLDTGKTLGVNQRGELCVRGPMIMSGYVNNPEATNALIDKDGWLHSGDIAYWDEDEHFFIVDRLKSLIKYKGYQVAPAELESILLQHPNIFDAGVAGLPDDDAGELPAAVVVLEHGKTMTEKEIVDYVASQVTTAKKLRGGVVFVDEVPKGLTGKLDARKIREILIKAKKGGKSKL
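Luminescence read by CCD imager after adding enzyme (10nM final) to wells holding compound, titrated in qHTS. Substrates 10uM each D-luciferin and ATP; buffer 50mM Tris acetate pH 7.5, 10mM Mg acetate, Tween-20, BSA.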
hNpr1 antagonist: human Npr1 receptor antagonism. 76,000 tested, 1.6% active. Potency, µM (top dose mostly 46.3 µM), for the others: at the highest dose activity change, negative = inhibition, actives largely listed as inhibitors. P16066. HEK293 hNpr1 GloSensor cGMP, ANP-stimulated luminescence; calls by dose curve; also: % is scaled to controls: 0 for no effect and ±100 for the full control effect; nearly all actives have a fitted effect of over 60% in size
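Compound pre-incubated 30 min at room temperature on GloSensor-loaded HEK293 cells stably carrying hNpr1 and the pGS-40F cGMP biosensor. Stimulation uses hNppA at 0.1 nM final; luminescence is taken at baseline and 20 min post-agonist.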
3T3 cytotox: cytotoxic compounds in NIH 3T3 cells | Potency, µM (doses to about 96.7 µM), for inactives: at the highest dose activity change, negative = cytotoxicity, usual class: inhibitors | 94,000 tested, 4.3% active | NIH 3T3 viability, CellTiter-Glo ATP luminescence, 48-72 h; also: % is scaled to controls: 0 for no effect and ±100 for the full control effect; nearly all actives have a fitted effect of over 55% in size
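Cytotoxicity was measured by CellTiter-Glo ATP luminescence after 48 or 72 h compound exposure at 37 °C. Mouse NIH 3T3 fibroblasts were seeded at 400 cells/well and dosed by 23 nL pin transfer.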
SNCA viab count: counter-screen for SNCA expression inhibitors: cell viability. HEK-293-SNCA-luc viability, GF-AFC fluorescence, 24 h. Potency, µM (doses to about 57.1 µM), for inactives: at the top dose activity change, negative = cytotoxicity, hits mostly cytotoxic. 150,000 tested, 0.12% active;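 also: 0% = DMSO-treated cells and -100% = medium-only wells without cells; nearly all actives have a fitted effect of over 30% in size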
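Cytotoxicity counterscreen: after 24 h compound treatment of genome-edited SNCA-luciferase HEK-293 cells, live-cell protease substrate GF-AFC read by fluorescence after 30 min; activity scaled between DMSO (0%) and medium-only (-100%), curves Hill-fitted.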
HEK293 tox: cytotoxic compounds in HEK 293 cells; Potency, µM (highest dose often 115 µM), for the others: at the top dose activity change, negative = cytotoxicity, hits mostly inhibitors; 94,000 tested, 6.6% active; HEK 293 viability, ATP luminescence (CellTiter-Glo), 48-72 h; also: % is scaled to controls: 0 for no effect and ±100 for the full control effect; nearly all actives have a fitted effect of over 60% in size
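CellTiter-Glo luminescence (cellular ATP) was read after 48 or 72 hr of compound exposure at 37 degree Celsius. Cells were HEK 293 plated at 250 cells/well.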
FLuc SDR -ATP: firefly luciferase binding stabilization, ATP absent. shares compounds with FLuc inh-1. Purified FLuc-C-HiBiT, Nano-Glo HiBiT luminescence, no ATP. Potency, µM (series often up to 32.7 µM), for inactives: top-dose activation (signal gain), usual class: activators. 1,300 tested, 7.8% active; also: nearly all actives have a fitted effect of over 55% in size
FLuc SDR ATP: firefly luciferase binding stabilization, ATP added; 1,300 tested, 8.7% active; Potency, µM (titrated, usually from 32.7 µM), without a hit: top-dose activation (gain of signal), most hits filed as activators; shares compounds with FLuc inh-1; AID 1963319; purified FLuc-C-HiBiT + ATP, HiBiT complementation luminescence;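 also: signal reports ligand binding via conformational change of the enzyme rather than luciferase catalysis; % of control where 0% means no effect; nearly all actives have a fitted effect of over 55% in size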
FLuc inh-2: inhibitors of firefly luciferase enzymatic activity. shares compounds with FLuc inh-1. Potency, µM (series often up to 32.7 µM), inactives show at the highest dose activity change, negative = inhibition, usual class: inhibitors. purified FLuc-C-HiBiT enzyme, luciferin luminescence. 1,300 tested, 42% active; also: % is scaled to controls: 0 for no effect and ±100 for the full control effect; nearly all actives have a fitted effect of over 70% in size
Numbers without * were called inactive; [ ] = remark or other dose. Unless noted, calls follow the shape of the dose curve; as a rule, active = well fitted curve in the direction sought with a large enough effect; inconclusive = small, poorly fitted or top-dose-only effect, or another doubt; inactive = no such curve, though single readings can be large; an effect the other way counts as inactive or inconclusive. Potency is read from the fitted curve at half-maximal effect.

How did COc1ccc(-c2nc3ccccc3s2)cc1NC(=O)COc1ccc(C)cc1 do in these assays?
SNCA expr inh: 200%; SNCA viab count: 1%; FLuc SDR -ATP: 9%; FLuc SDR ATP: 6%; FLuc inh-2: -11%

Results for Cc1ccc2nc(-c3ccc(NC(=O)C(F)(F)F)cc3)sc2c1 ?
SNCA expr inh: inconclusive; SNCA viab count: 8%; FLuc SDR -ATP: 28%; FLuc SDR ATP: inconclusive; FLuc inh-2: 0.79µM*

Results for O=C(Cc1ccccc1)N1CCC(N2C(=O)C(OCC3CC3)C23CCCCC3)CC1 (configuration not stated) ?
SNCA expr inh: inconclusive; FLuc inh-1: inactive; hNpr1 antagonist: -6%; 3T3 cytotox: -24%; SNCA viab count: 1%; HEK293 tox: inconclusive

What do the screens show for `O=C1Nc2ccccc2C12CCN(S(=O)(=O)c1cccc(C(F)(F)F)c1)CC2`?
SNCA expr inh: -18%; 3T3 cytotox: -27%; SNCA viab count: 1%; HEK293 tox: inconclusive

Results for CCCNC(=O)C1C(c2cccc(NC(=O)c3ccc(C)cc3)c2)OC(=O)N1Cc1ccc(C)cc1 (configuration not stated) ?
SNCA expr inh: 132%; FLuc inh-1: 8.9µM*; hNpr1 antagonist: inconclusive; 3T3 cytotox: inconclusive; SNCA viab count: -9%; HEK293 tox: inconclusive; FLuc SDR -ATP: 16%; FLuc SDR ATP: 4.4µM*; FLuc inh-2: 4.4µM*

What do the screens show for `CCOc1cccc(CNC(=O)CC2CCOCC2)c1`?
SNCA expr inh: 18%; FLuc inh-1: inactive; hNpr1 antagonist: 6%; 3T3 cytotox: inactive; SNCA viab count: 9%[12.5 µM]; HEK293 tox: 8%

Results for COc1cc(NC(=S)N[C@H]2CO[C@H]3[C@@H]2OC[C@@H]3n2nnnc2Oc2cccc(N3CCOCC3)c2)cc(OC)c1 ?
SNCA expr inh: -5%; FLuc inh-1: inactive; hNpr1 antagonist: 5%; 3T3 cytotox: -24%; SNCA viab count: -2%; HEK293 tox: -27%

What do the screens show for `CCN1c2cc(C(=O)Nc3ccc4c(c3)OCCO4)ccc2C(=O)N2CCCCC21` (configuration not stated)?
SNCA expr inh: inconclusive; FLuc inh-1: 11µM*; hNpr1 antagonist: -12%; 3T3 cytotox: 25µM*; SNCA viab count: -2%[12.5 µM]; HEK293 tox: inconclusive; FLuc SDR -ATP: 24%; FLuc SDR ATP: inconclusive; FLuc inh-2: 9.9µM*

How did O=C1c2cnc(-c3ccc(Cl)cc3)nc2OCCN1CC1CC1 do in these assays?
FLuc SDR -ATP: 24%[49.3 µM]; FLuc SDR ATP: inconclusive; FLuc inh-2: 4µM*

Results for CN(C)CCNC(=O)c1nc2nc(-c3ccccc3)c(-c3cccc(CO)c3)cc2n1C ?
SNCA expr inh: 14%[87.6 µM]; FLuc inh-1: inactive; hNpr1 antagonist: -1%[70.6 µM]; 3T3 cytotox: inconclusive; SNCA viab count: -17%[87.6 µM]; HEK293 tox: inconclusive

Results for O=C(c1cccc(F)c1)N1CCN(C(=O)c2nnn3c2COC(c2ccccc2)C3)CC1 (configuration not stated) ?
SNCA expr inh: -20%; FLuc inh-1: inactive; hNpr1 antagonist: -26%; 3T3 cytotox: -30%; SNCA viab count: -7%; HEK293 tox: inconclusive

Results for CCOC(=O)N1CCc2c(sc(NCc3cccc(F)c3)c2C(=O)Nc2ccc(OC)cc2OC)C1 ?
SNCA expr inh: inconclusive; SNCA viab count: 3%; FLuc SDR -ATP: 4%; FLuc SDR ATP: inconclusive; FLuc inh-2: 2.5µM*

Results for CCCCNC(=O)C1CCN(C(=O)c2ncn3c2COC(c2ccccc2)C3)CC1 (configuration not stated) ?
SNCA expr inh: 21%; FLuc inh-1: 7.1µM*; hNpr1 antagonist: 2%; 3T3 cytotox: 2%; SNCA viab count: -3%; HEK293 tox: -2%; FLuc SDR -ATP: 14%; FLuc SDR ATP: inconclusive; FLuc inh-2: inconclusive

How did O=C(c1ccc(Cl)nc1)N1CCCC(C(=O)N2CCC(c3nc4ccncc4[nH]3)CC2)C1 (configuration not stated) do in these assays?
SNCA expr inh: 0%; 3T3 cytotox: -8%; SNCA viab count: 2%; HEK293 tox: 0%

Results for COc1cccc(-c2cn3cc(C(=O)NCCc4ccccc4)nc3s2)c1 ?
SNCA expr inh: 10%; 3T3 cytotox: inconclusive; SNCA viab count: -5%; HEK293 tox: inconclusive

What do the screens show for `Nc1ccc(C(=O)N2CCCn3nc(C(=O)Nc4ccccc4)cc3C2)cn1`?
SNCA expr inh: 2%; FLuc inh-1: 7.1µM*; hNpr1 antagonist: -5%; 3T3 cytotox: -26%; SNCA viab count: 3%; HEK293 tox: inconclusive; FLuc SDR -ATP: inconclusive; FLuc SDR ATP: inconclusive; FLuc inh-2: inconclusive

What do the screens show for `Cc1ccc(-n2ncc3c(NC4CCCCC4)ncnc32)cc1Cl`?
SNCA expr inh: 160%; SNCA viab count: 4%; FLuc SDR -ATP: 33%; FLuc SDR ATP: inconclusive; FLuc inh-2: 2.8µM*

How did NC(=O)COC(=O)c1ccccc1-c1nc2ccccc2s1 do in these assays?
FLuc SDR -ATP: 12%; FLuc SDR ATP: 8%; FLuc inh-2: -5%

How did CN1CCN(c2ncnc3c2cnn3-c2cccc(Cl)c2)CC1 do in these assays?
SNCA expr inh: inconclusive; SNCA viab count: -9%
